Measured values reported in PubChem BioAssay.
A number with no mark means an inactive call. For some assays here: Measured potencies and affinities stand elsewhere. Calls of active or inactive are those of the source. Unless noted, how the calls were made is not given here.

Tests used:
[1] = antimalarial activity against Dd2 strain (AID 2302;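 active means growth inhibition above 50% at the single 2 µM test dose, taken to imply half-maximal potency below 2 µM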;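 further: 0% = DMSO untreated growth and 100% = chloroquine plus artemisinin killed control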); settings: P. falciparum Dd2 in RBCs, LDH growth readout, 72 h; at 2 µM; stronger effect = higher value
[2] = HepG2 cytotoxicity, primary screen, cytotoxicity control for P. falciparum antimalarial project, cell-based, ATP luminescence (AID 2303;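 active means inhibition above 50%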;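 further: 0% = DMSO wells and 100% = digitonin-killed cells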); settings: HepG2 viability, 24-48 h, at 10 µM, stronger effect = higher value
[3] = biological target: L-lactate dehydrogenase (Plasmodium falciparum (isolate CDC / Honduras)) (UniProt Q27743); test: PfLDH activity inhibition – cell lysate, 3D7 strain, counter-screen for P. falciparum growth inhibition project (AID 2304);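 further: 0% = vehicle and 100% = reference inhibitor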; settings: P. falciparum 3D7 crude extract, LDH APAD/NBT absorbance; at 2 µM; stronger effect = higher value
[4] = inhibition of 3D7 malaria parasite growth – strain 3D7 (AID 2306);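 further: 0% = DMSO wells and 100% = chloroquine plus artemisinin control wells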; settings: P. falciparum 3D7 erythrocytic growth, LDH absorbance, 72 h; at 2 µM; stronger effect = higher value
[5] = biological target: Calcium-dependent protein kinase 1 (Plasmodium falciparum (isolate 3D7)) (UniProt P62344); test: PfCDPK1 kinase inhibitors, biochemical, TCAMS library (AID 1159585; cut-off not given, nearly all actives have IC50 up to about 0.98 µM;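 further: inhibitors leave more ATP so luminescence rises with inhibition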); settings: recombinant PfCDPK1, Kinase-Glo ATP depletion luminescence
[6] = biological target: Plasmodium falciparum protein kinase 6 (PK6, PF3D7_1337100) (UniProt Q8IDW1); test: PfPK6 kinase inhibitors, biochemical, TCAMS library (AID 1159586); settings: recombinant PfPK6, Kinase-Glo ATP depletion luminescence
[7] = biological target: Protein kinase 7 (PK7), Plasmodium falciparum 3D7 (PF3D7_0213400) (UniProt Q7YTF7); test: inhibition of Plasmodium PK7 catalytic activity – biochemical, TCAMS antimalarial set, Kinase-Glo luminescence (AID 1159587); settings: recombinant PfPK7, Kinase-Glo ATP depletion luminescence
[8] = biological target: Calcium-dependent protein kinase 4 (Plasmodium falciparum (isolate 3D7)) (UniProt Q8IBS5); test: PfCDPK4 kinase inhibitors, biochemical, TCAMS library (AID 1159588; cut-off not given, nearly all actives have IC50 up to about 0.91 µM); settings: recombinant PfCDPK4, Kinase-Glo ATP depletion luminescence
Calcium-dependent protein kinase 4 (Plasmodium falciparum (isolate 3D7)), sequence (Q8IBS5 whole entry, looked up): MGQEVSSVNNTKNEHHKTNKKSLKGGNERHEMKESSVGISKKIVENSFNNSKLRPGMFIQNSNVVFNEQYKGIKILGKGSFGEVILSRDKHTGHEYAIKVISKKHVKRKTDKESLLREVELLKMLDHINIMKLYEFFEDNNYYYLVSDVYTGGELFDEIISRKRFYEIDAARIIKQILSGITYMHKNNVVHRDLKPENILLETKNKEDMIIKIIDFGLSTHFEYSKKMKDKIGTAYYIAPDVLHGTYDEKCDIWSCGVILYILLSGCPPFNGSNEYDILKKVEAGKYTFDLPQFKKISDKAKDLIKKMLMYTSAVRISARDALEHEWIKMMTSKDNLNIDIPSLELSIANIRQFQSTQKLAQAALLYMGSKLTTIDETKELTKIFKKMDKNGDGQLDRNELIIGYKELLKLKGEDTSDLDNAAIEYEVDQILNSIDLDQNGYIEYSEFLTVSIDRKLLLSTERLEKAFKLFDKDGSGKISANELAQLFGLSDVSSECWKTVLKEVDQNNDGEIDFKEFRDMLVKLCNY

Calcium-dependent protein kinase 1 (Plasmodium falciparum (isolate 3D7)), sequence (P62344 whole entry, looked up): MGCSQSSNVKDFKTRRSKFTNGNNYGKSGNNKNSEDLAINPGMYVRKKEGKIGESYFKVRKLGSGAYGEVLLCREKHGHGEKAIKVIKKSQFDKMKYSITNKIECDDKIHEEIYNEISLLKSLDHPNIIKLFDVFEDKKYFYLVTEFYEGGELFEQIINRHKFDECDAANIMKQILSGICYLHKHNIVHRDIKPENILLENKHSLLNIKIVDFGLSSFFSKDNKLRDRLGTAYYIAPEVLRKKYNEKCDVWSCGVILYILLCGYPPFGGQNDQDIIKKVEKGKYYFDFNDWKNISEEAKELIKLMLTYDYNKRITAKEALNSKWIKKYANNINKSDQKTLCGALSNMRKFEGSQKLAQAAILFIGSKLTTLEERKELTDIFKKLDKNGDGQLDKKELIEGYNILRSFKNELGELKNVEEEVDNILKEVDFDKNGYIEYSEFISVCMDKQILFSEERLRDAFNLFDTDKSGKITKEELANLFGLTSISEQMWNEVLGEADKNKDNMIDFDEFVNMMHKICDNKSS
L-lactate dehydrogenase (Plasmodium falciparum (isolate CDC / Honduras)), sequence (Q27743 whole entry, looked up): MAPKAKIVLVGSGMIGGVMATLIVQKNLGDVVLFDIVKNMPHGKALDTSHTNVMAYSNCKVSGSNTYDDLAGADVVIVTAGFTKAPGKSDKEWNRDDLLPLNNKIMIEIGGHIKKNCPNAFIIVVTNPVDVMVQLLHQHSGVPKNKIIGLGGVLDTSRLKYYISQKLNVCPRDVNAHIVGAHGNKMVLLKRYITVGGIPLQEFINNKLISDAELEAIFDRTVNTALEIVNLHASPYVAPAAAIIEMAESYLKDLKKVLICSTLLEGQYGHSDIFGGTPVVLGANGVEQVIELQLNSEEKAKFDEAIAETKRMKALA
Plasmodium falciparum protein kinase 6 (PK6, PF3D7_1337100), sequence (Q8IDW1 1-305): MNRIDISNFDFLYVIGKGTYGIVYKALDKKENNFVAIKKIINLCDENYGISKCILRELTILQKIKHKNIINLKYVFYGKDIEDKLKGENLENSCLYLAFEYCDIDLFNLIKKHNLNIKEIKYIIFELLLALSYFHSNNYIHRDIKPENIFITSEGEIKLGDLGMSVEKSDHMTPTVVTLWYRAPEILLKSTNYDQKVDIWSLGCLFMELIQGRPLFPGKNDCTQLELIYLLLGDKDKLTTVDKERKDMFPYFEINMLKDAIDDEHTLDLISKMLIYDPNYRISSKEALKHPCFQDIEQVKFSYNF
Protein kinase 7 (PK7), Plasmodium falciparum 3D7 (PF3D7_0213400), sequence (Q7YTF7 1-343): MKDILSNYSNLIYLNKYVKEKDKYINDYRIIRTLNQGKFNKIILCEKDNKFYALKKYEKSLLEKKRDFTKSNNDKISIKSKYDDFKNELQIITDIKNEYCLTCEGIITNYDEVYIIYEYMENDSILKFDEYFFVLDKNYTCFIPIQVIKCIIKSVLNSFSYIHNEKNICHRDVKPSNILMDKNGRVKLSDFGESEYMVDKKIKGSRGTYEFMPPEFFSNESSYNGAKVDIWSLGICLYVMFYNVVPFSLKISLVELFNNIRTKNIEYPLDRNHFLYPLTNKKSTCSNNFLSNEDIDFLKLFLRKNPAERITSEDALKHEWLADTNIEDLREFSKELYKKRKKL

Row | Compound | growth inhibition [1] | inhibition [2] | inhibition [3] | growth inhibition [4] | outcome [5] | outcome [6] | outcome [7] | outcome [8]
1 | COc1cccc(CN2CCCC(OC(c3ccccc3)c3ccccc3)C2)c1O (configuration not stated) | 73% (active) | 19% | 0% | 90% (active) | inactive | inactive | inactive | inactive
2 | COc1cc(CNC[C@@H](O)[C@H](Cc2ccccc2)NC(=O)c2cc(C3CCCC3)cc(N3CCCCS3(=O)=O)c2)cc(OC)c1 | 96% (active) | 16% | 4% | 98% (active) | inactive | inactive | inactive | inactive
3 | Cc1cc(N2CCN(CC3CCN(C)CC3)CC2)nc(Nc2ccc(Br)cc2)n1 | 100% (active) | 31% | 5% | 100% (active) | inactive | inactive | inactive | inactive
4 | N#Cc1ccc(NC(=O)Nc2ccc(OC(F)(F)F)cc2)cc1 | 91% (active) | 43% | 0% | 98% (active) | inactive | inactive | inactive | inactive
5 | COc1cccc(CNC[C@@H](O)[C@H](Cc2ccccc2)NC(=O)c2cc(C(C)C)cc(N3CCCC3=O)c2)c1 | 61% (active) | 1% | -4% | 95% (active) | inactive | inactive | inactive | inactive
6 | Cc1ncc([N+](=O)[O-])n1CCOC(=O)NC(NCC1COc2ccccc2O1)C(Cl)(Cl)Cl (configuration not stated) | 78% (active) | -9% | -4% | 101% (active) | inactive | inactive | inactive | inactive
7 | CC(C)COc1ccc(Cl)cc1Cc1nc(-c2nc3c(CN4CCN(C)CC4)cccc3[nH]2)cs1 | 30% | 15% | -2% | 99% (active) | inactive | inactive | inactive | inactive
8 | O=c1cc(NCCCNCc2ccc(C(F)(F)F)c(F)c2)[nH]c2ccccc12 | 26% | 5% | 4% | 93% (active) | inactive | inactive | inactive | inactive
9 | CCc1cccc(C)c1-n1nc(-c2cc(C(C)(C)C)oc2C)cc1N | 95% (active) | 4% | 5% | 95% (active) | inactive | inactive | inactive | inactive
10 | CC(C)(C)c1ccc(CN2CCCCC(NC(=O)c3cc(-c4ccccc4Cl)cs3)C2)cc1 (configuration not stated) | 98% (active) | 3% | -1% | 101% (active) | inactive | inactive | inactive | inactive
11 | O=C1CCCN1CCCNCc1ccc(-c2ccc(-c3nc4ccc(C(F)(F)F)cc4[nH]3)s2)cc1 | 96% (active) | 9% | -4% | 100% (active) | inactive | inactive | inactive | inactive
12 | O=C(Nc1ccc2ccccc2n1)c1ccccc1-c1ccccc1 | 83% (active) | 14% | 0% | 90% (active) | inactive | inactive | inactive | inactive
13 | Cc1ccc(OCCCON2C(N)=NC(N)=NC2(C)C)cc1C | 94% (active) | 57% (active) | 0% | 96% (active) | inactive | inactive | inactive | inactive
14 | COc1ccccc1CCNc1nc(C)cc(N[C@@H](Cc2ccccc2)C(=O)NCCOc2ccccc2)n1 | 76% (active) | 20% | 4% | 101% (active) | inactive | inactive | inactive | inactive
15 | CC(C)C1=CC(=NOS(=O)(=O)c2ccccc2)C=C(C(C)C)C1=O | 74% (active) | 23% | -3% | 92% (active) | inactive | inactive | inactive | inactive
16 | CCN(CC)CCN(Cc1ccc(-c2ccc(C(F)(F)F)s2)cc1)C(=O)Cn1c(CCc2cccc(F)c2F)nc(=O)c2ccccc21 | 31% | 43% | 3% | 94% (active) | inactive | inactive | inactive | inactive
17 | Fc1ccc(-c2nc(NCc3cccc(C(F)(F)F)c3)nn2-c2cccc(C(F)(F)F)c2)cc1C(F)(F)F | 58% (active) | 2% | -5% | 90% (active) | inactive | inactive | inactive | inactive
18 | COc1ccc(C(=O)Cn2nc(-c3ccc(Cl)cc3)ccc2=O)c(OC)c1 | 70% (active) | -12% | 4% | 93% (active) | inactive | inactive | inactive | inactive
19 | COc1ccc(NC(=O)CCNc2cc(C)nc(Nc3ccccc3)n2)cc1 | 15% | -9% | -2% | 92% (active) | inactive | inactive | inactive | inactive
